# PubChem BioAssay (NCI)
# This is part of a sample that, as a whole, favours compounds with a hit. Of some 83,000 tested, about 20% had one in any assay.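 A percent growth of 40 corresponds to 60% growth inhibition; 0 means no net growth; -100 means all cells died. Active threshold: below 10.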 Unmarked numbers belong to inactive results. The source made the active and inactive calls.
# How the values were obtained:
# Assay in all cases: NCI-60 one-dose screen, 48 h (100 = growth as untreated, 0 = no growth, -100 = all killed)
# NCI-H460 lung = settings: 10 µM unless noted
# 786-0 renal = settings: 10 µM unless noted
# DU-145 prostate = settings: 10 µM unless noted
# SF-268 CNS = settings: 10 µM unless noted
# SF-539 CNS = settings: 10 µM unless noted
# M14 melanoma = settings: 10 µM unless noted
# HCT-15 colon = settings: 10 µM
# SNB-75 CNS = settings: 10 µM unless noted
# PC-3 prostate = settings: 10 µM unless noted
# UACC-62 melanoma = settings: 10 µM unless noted
# TK-10 renal = settings: 10 µM unless noted
# ACHN renal = settings: 10 µM unless noted
# CAKI-1 renal = settings: 10 µM unless noted
# HL-60(TB) leukemia = settings: 10 µM unless noted
# MOLT-4 leukemia = settings: 10 µM
# OVCAR-3 ovarian = settings: 10 µM unless noted
# NCI/ADR-RES ovarian = settings: 10 µM unless noted
# SW-620 colon = settings: 10 µM unless noted
# MCF7 breast = settings: 10 µM unless noted
# KM12 colon = settings: 10 µM unless noted
SMILES,growth (NCI-H460 lung),growth (786-0 renal),growth (DU-145 prostate),growth (SF-268 CNS),growth (SF-539 CNS),growth (M14 melanoma),growth (HCT-15 colon),growth (SNB-75 CNS),growth (PC-3 prostate),growth (UACC-62 melanoma),growth (TK-10 renal),growth (ACHN renal),growth (CAKI-1 renal),growth (HL-60(TB) leukemia),growth (MOLT-4 leukemia),growth (OVCAR-3 ovarian),growth (NCI/ADR-RES ovarian),growth (SW-620 colon),growth (MCF7 breast),growth (KM12 colon)
NC(=O)C(Cl)Cl,100%,107%,108%,102%,107%,112%,97.6%,96.4%,97.5%,105%,98.7%,104%,98.1%,80.8%,109%,110%,114%,113%,92.8%,110%
O=C(CCc1ccco1)NC1CCN(CC2(c3ccc(Cl)cc3)CCC2)CC1,3.79% (active),20.4%,24%,22.1%,34.5%,10.3%,18.7%,16%,1.34% (active),17%,-0.211% (active),13.8%,5.62% (active),-42.7% (active),-11.7% (active),13.9%,6.97% (active),14.7%,2.88% (active),1.4% (active)
CC(=O)O[C@H]1CCC2(C)C(=CCC3C2CCC2(C)/C(=N/OC(=O)c4ccc(N(CCCl)CCCl)cc4)CCC32)C1 (some centres undefined),21%,47.6%,78.7%,5.4% (active),51.5%,59.4%,55.2%,22.5%,47.8%,68.4%,79.8%,46.4%,50.2%,17.5%,3.85% (active),53.5%,44%,84.1%,39%,47.6%
Cn1cnnc1[S-].[Au+].c1ccc([PH+](c2ccccc2)c2ccccc2)cc1,58.5%,1.78% (active),33.6%,12.5%,15.4%,-11.9% (active),-67.4% (active),-62.3% (active),23.8%,-15.1% (active),-44.5% (active),-42.3% (active),23.6%,-12.7% (active),-9.25% (active),-81.2% (active),69.5%,-49.3% (active),-56.5% (active),58.3%
C[C@]12C[C@H](O)[C@H]3[C@@H](CCC4=CC(=O)CC[C@@]43C)[C@@H]1CC[C@@H]2O,108%,107%,112%,105%,99%,98.4%,100%,85.7%,95.3%,98.5%,–,101%,88%,105%,103%,112%,104%,107%,103%,105%
CC[C@]12C=CCN3CC[C@@]4(c5ccc(OC)cc5N(C)[C@H]4[C@@](O)(C(=O)OC)[C@@H]1OC(=O)CCCN1CCN(CCCC(=O)O[C@@H]4[C@]5(CC)C=CCN6CC[C@@]7(c8ccc(OC)cc8N(C)[C@H]7[C@@]4(O)C(=O)OC)[C@@H]65)CC1)[C@@H]32,-80.3% (active),-81.9% (active),-90.6% (active),-82.6% (active),-95.5% (active),-80.6% (active),-74.3% (active),-94.3% (active),-80.3% (active),-87.7% (active),-87.9% (active),-83.3% (active),-97% (active),-66.6% (active),-62.9% (active),-85.2% (active),-40.6% (active),-81.9% (active),-83.8% (active),-73.9% (active)
CCC(C)(C)O,104%,114%,115%,99.1%,108%,107%,99.9%,92.1%,100%,98.5%,107%,103%,93.6%,86.4%,121%,111%,110%,99.9%,97.6%,105%
